DRD3 agonist = activates the human D3 dopamine receptor; P35462; D3R DiscoveRx beta-arrestin cells, luminescence, 90 min; max activation, %; 410,000 tested, 0.58% active; in the data active = max activation above about 30%
Target sequence (P35462 whole entry, looked up): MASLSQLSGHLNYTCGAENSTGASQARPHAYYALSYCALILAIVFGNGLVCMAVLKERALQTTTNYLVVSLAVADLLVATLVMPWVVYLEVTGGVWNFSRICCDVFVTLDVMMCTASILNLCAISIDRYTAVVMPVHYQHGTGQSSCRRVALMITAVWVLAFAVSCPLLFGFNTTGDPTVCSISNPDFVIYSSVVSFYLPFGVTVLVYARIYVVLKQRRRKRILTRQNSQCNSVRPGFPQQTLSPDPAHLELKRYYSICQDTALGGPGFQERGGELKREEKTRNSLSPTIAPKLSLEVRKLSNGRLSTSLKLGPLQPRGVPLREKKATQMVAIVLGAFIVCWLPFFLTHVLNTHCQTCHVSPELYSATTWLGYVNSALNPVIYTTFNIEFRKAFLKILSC
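Agonist-mode cell screen: cells plated at 1500/well and incubated overnight at 37 °C, then exposed to library compounds for 90 min at 37 °C. Detection reagent was added for 30–60 min at room temperature, and luminescence was read.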
pAkt inh = Akt phosphorylation inhibition; Neuro2A IGF-stimulated pAkt S473 HTRF, 20 min; hits give low values; activity change, % for hits at 50 µM; 360,000 tested, 0.32% active; AID 651550; in the data active = activity change below about -80%; inconclusive = mostly about -51% to -80%
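Single-point screen (50 µM final compound) in Neuro2A cells stimulated 20 min with 6 nM IGF at 37 deg C. After lysis, Ser473-phosphorylated Akt read by HTRF (ex 330 nm, em 615/665 nm) as the 665/615 ratio.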
RGS4 inhibitor = blocks human RGS4-accelerated GTP hydrolysis | Transcreener GDP fluorescence polarization, RGS4-accelerated GTP hydrolysis | 390,000 tested, 0.039% active | P49798 | Potency, µM (titrated, usually from 114 µM), actives largely listed as inhibitors; active = well fitted inhibition curve with a large enough effect; inconclusive = small, poorly fitted or top-dose-only effect; inactive = no such curve, though single readings can be large or run the other way; also: nearly all actives have a fitted effect of over 75% in size
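MLSMR compounds (23 nl, pin-transferred) preincubated 10 min at room temperature with a 500nM (2x) first reagent, then RGS4 at 900nM (2x) plus Transcreener GDP mix added; fluorescence polarization (620/688 nm) read before and after 90 min at 30 °C.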
LDHA block = LDHA (human) enzyme inhibition | activity change, % (values are at about 110 or 230 µM) | AID 1347041 | purified LDHA, NADH/diaphorase-resazurin fluorescence; hits give low values | P00338 | 480,000 tested, 0.15% active; in the data active = activity change below about -30%; inconclusive = mostly about -25% to -30%
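Enzyme activity of human lactate dehydrogenase 5 (2 nM; 0.06 mM NADH, 0.2 mM pyruvate, 5 min, RT) is measured via a resazurin/diaphorase fluorescence readout of residual NADH.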
PI4K2A block = blocks human PI4K2A kinase activity. purified PI4K2A, ADP-Glo luminescence, 1 h; hits give low values. activity change, negative = inhibition, % at 76.9 µM. 420,000 tested, 0.13% active; in the data active = activity change below about -50%; inconclusive = mostly about -30% to -49%
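In this quantitative HTS, ADP production by PI4K2A was quantified luminescently after 1 h at ambient temperature; 100 microM adenosine served as plate-quality control.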
DRD3 antagonist = D3 dopamine receptor (human) antagonism; P35462; D3R cells, DiscoveRx beta-arrestin luminescence, antagonist mode; hits give low values; max response, negative = inhibition, %; 360,000 tested, 2.5% active; AID 652054; in the data active = max response below about -50%; inconclusive = no clear call, values can overlap the other calls
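Cells plated overnight at 1500 cells/well, then exposed to library compounds with dopamine controls for 90 minutes at 37 degrees C. DiscoveRx reagent added for 30–60 minutes at room temperature; luminescence read, quantitative HTS format.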
Hits are given with their value; ! = not confirmed by another sample. A selection: hits, their analogues and other compounds. The true share with any hit is near 2.8%.

Screening COc1cccc(CNCCc2ccc(Cl)cc2)c1 returned LDHA block inactive.
For COc1ccc(C2SCC(=O)Nc3c2c(C)nn3-c2ccc(C)cc2)cc1OC (centres undefined) the results were LDHA block inactive.
Screening N#Cc1ccc(NC(=O)CN2CCc3sccc3C2c2cccs2)cc1Cl (centres undefined) returned LDHA block inactive.
`CNC(=O)NC(=O)CN1CCN(C(=O)Cc2cccc(OC)c2)CC1` gave LDHA block inactive.
Screening CCOC(=O)C1(c2ccccc2)CCN(CCC(=O)Nc2cccc(Br)c2)CC1 returned DRD3 agonist inactive, pAkt inh inactive, RGS4 inhibitor inactive, LDHA block inactive, PI4K2A block inactive and DRD3 antagonist -87.
`Cc1[nH]nc2c1C(c1ccc(OCC(N)=O)cc1)SCC(=O)N2` (centres undefined) gave LDHA block inactive.
C[C@]12C=CC(=O)C=C1CC[C@@H]1C2=CC[C@]2(C)[C@@H](C(=O)CN3CCN(c4cc(N5CCCC5)nc(N5CCCC5)n4)CC3)CC[C@@H]12 was read as DRD3 agonist inactive, pAkt inh inactive, RGS4 inhibitor 11µM!, LDHA block inactive, PI4K2A block inactive and DRD3 antagonist inactive.
Screening CN1CC2(C)CNCC(C)(C1)C2O (centres undefined) returned LDHA block inactive.
Screening CCOC(=O)c1cccc(C2=C(CNC(=O)c3ocnc3C)[C@H]3CC[C@@H](C2)N3Cc2ccccc2)c1 returned DRD3 agonist inactive, pAkt inh inactive, LDHA block inactive, PI4K2A block inactive and DRD3 antagonist inactive.
For CS(=O)(=O)c1ccc(C2=C(CNC(=O)c3ccc([N+](=O)[O-])cc3)[C@H]3CC[C@@H](C2)N3Cc2ccccc2)cc1 the results were DRD3 agonist inactive, pAkt inh inactive, LDHA block inactive, PI4K2A block inactive and DRD3 antagonist -86.
For CN1CCN(CCOC2c3ccccc3CSc3ccc(Cl)cc32)CC1 (centres undefined) the results were DRD3 agonist inactive, pAkt inh inactive, RGS4 inhibitor inactive, LDHA block inactive, PI4K2A block inactive and DRD3 antagonist -90.
Screening O=C(O)CC1OCC=C2CN3CCC45C6=CC(=O)C(=O)C([N+](=O)[O-])=C6NC4C1C2CC35 (centres undefined) returned DRD3 agonist inactive, pAkt inh inactive, RGS4 inhibitor inconclusive, LDHA block inactive, PI4K2A block -61 and DRD3 antagonist inactive.
Cc1ccc(OCCOc2cccc(C=C3C(=O)NC(=O)NC3=O)c2)c(C)c1 was read as DRD3 agonist inactive, pAkt inh inactive, RGS4 inhibitor inactive, LDHA block inactive, PI4K2A block inconclusive and DRD3 antagonist inactive.
`CCN(CC)C(=O)N[C@H]1C[C@@H]2c3cccc4[nH]cc(c34)C[C@H]2N(C)C1` gave DRD3 agonist 79, pAkt inh inactive, RGS4 inhibitor inactive, LDHA block inactive, PI4K2A block inactive and DRD3 antagonist inactive.
`c1ccc2c(CCNC3CCCCC3)c[nH]c2c1` gave DRD3 agonist inactive, pAkt inh inactive, RGS4 inhibitor inactive, LDHA block inactive, PI4K2A block inactive and DRD3 antagonist inactive.
For O=C(NCCN1CCC(n2c(=O)[nH]c3ccccc32)CC1)c1ccc2ccccc2c1 the results were DRD3 agonist inactive, pAkt inh inactive, LDHA block inactive, PI4K2A block inactive and DRD3 antagonist -55.
`O=c1[nH]c2ccccc2n1C1CCNCC1` gave PI4K2A block inactive.
`COc1ccc(-c2cc(-c3ccccc3)[n+](C)c(-c3ccccc3)c2)cc1` gave DRD3 agonist inactive, pAkt inh inactive, RGS4 inhibitor inactive, LDHA block inactive, PI4K2A block inactive and DRD3 antagonist inactive.
`Cc1[nH]nc2c1C(c1ccc(-c3ccc(Cl)cc3)o1)SCC(=O)N2` (centres undefined) gave LDHA block inactive.
c1coc(CN2CCNCC2)c1 was read as LDHA block inactive.
Screening CCN(CC)CCOC(=O)C(O)(c1ccccc1)c1ccccc1 returned DRD3 agonist inactive, pAkt inh inactive, RGS4 inhibitor inactive, LDHA block inactive, PI4K2A block inactive and DRD3 antagonist inactive.
`COc1cc2c(cc1OC)-c1c(OC)c(OC)cc3c1[C@H](C2)N(C)CC3` gave DRD3 agonist inactive, pAkt inh inactive, RGS4 inhibitor inactive, LDHA block inactive, PI4K2A block inconclusive and DRD3 antagonist -59.
Oc1cccc(/C=N/NP(=S)(c2ccccc2)c2ccccc2)c1 was read as DRD3 agonist inactive, pAkt inh -117%, RGS4 inhibitor inactive, LDHA block inactive, PI4K2A block inactive and DRD3 antagonist inactive.

Compound activity deposited in PubChem by National Center for Advancing Translational Sciences (NCATS).
